Source: PubChem BioAssay AID651844 (Broad Institute, 2012)
Potency and affinity values are given separately. Records with an inconclusive call do not appear. Where a call stands in place of a potency, no number is given. Active and inactive are the calls of the source.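 Rule for the calls: active = every test run shows a luminescence drop with half-maximal concentration at most twice the top tested dose; inconclusive = test runs disagree, weak flat response, or unreliable curve fit; inactive = the rest.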

Assay: NIH/3T3 fibroblast cytotoxicity, dose response, cytotoxicity control, cell-based, dry powder samples (AID 651844)
Settings: NIH/3T3 viability, CellTiter-Glo ATP luminescence, 90 h; series mostly up to 16 µM

Compound | outcome
CC(C)N1C[C@H](C)[C@@H](CN(C)C(=O)OC(C)(C)C)Oc2c(NC(=O)c3ccccc3)cccc2C1=O | inactive
C[C@H]1CN([C@@H](C)CO)C(=O)c2cccc(NC(=O)c3ccncc3)c2O[C@@H]1CN(C)Cc1ccccc1 | inactive
CC(C)N1C[C@H](C)[C@@H](CN(C)Cc2ccc(Cl)cc2)Oc2c(NC(=O)c3ccncc3)cccc2C1=O | inactive
CC(C)N1C[C@H](C)[C@@H](CN(C)C(=O)OC(C)(C)C)Oc2c(C#N)cccc2C1=O | inactive
CC(C)N1C[C@H](C)[C@@H](CN(C)C(=O)OC(C)(C)C)Oc2c(NC(=O)c3ccncc3)cccc2C1=O | inactive
CC(C)N1C[C@H](C)[C@@H](CN(C)Cc2ccc(Oc3ccccc3)cc2)Oc2c(NC(=O)c3ccccc3)cccc2C1=O | inactive
C[C@@H]1CN([C@@H](C)CO)C(=O)c2cccc(NC(=O)c3ccncc3)c2O[C@@H]1CN(C)Cc1ccc(Oc2ccccc2)cc1 | inactive
CNC[C@H]1Oc2c(NC(=O)c3ccccc3)cccc2C(=O)N(C(C)C)C[C@@H]1C | inactive
CC(C)N1C[C@H](C)[C@@H](CN(C)Cc2ccc(Oc3ccccc3)cc2)Oc2c(NC(=O)c3cccnc3)cccc2C1=O | inactive
CNC[C@@H]1Oc2c(NC(=O)c3ccncc3)cccc2C(=O)N(C(C)C)C[C@H]1C | inactive
CC(C)N1C[C@H](C)[C@@H](CN(C)C(=O)OC(C)(C)C)Oc2c(NC(=O)c3cccnc3)cccc2C1=O | inactive
C[C@H]1CN([C@@H](C)CO)C(=O)c2cccc(NC(=O)c3ccncc3)c2O[C@@H]1CN(C)Cc1ccc(C(=O)O)cc1 | inactive
CC(C)N1C[C@H](C)[C@@H](CN(C)C(=O)OC(C)(C)C)Oc2c(NC(=O)c3ccccn3)cccc2C1=O | inactive
CC(C)N1C[C@H](C)[C@@H](CN(C)Cc2ccc(Oc3ccccc3)cc2)Oc2c(NC(=O)c3ccccn3)cccc2C1=O | inactive
CC(C)N(C)C(=O)c1cccc(NC(=O)c2ccncc2)c1OCCCN(C)Cc1ccc(Cl)cc1 | inactive
C[C@H]1CN([C@@H](C)CO)C(=O)c2cccc(NC(=O)c3ccncc3)c2O[C@@H]1CN(C)Cc1ccncc1 | inactive
CC(C)N1C[C@H](C)[C@@H](CN(C)C(=O)OC(C)(C)C)Oc2c(C(=O)Nc3ccncc3)cccc2C1=O | inactive
C[C@H]1CN([C@@H](C)CO)C(=O)c2cccc(NC(=O)c3ccncc3)c2O[C@@H]1CN(C)Cc1ccc2c(c1)OCO2 | inactive
CC(C)N1C[C@@H](C)[C@H](CN(C)Cc2ccc(Oc3ccccc3)cc2)Oc2c(cccc2N(C)C(=O)c2ccncc2)C1=O | inactive
CCCn1ncc(CN(C)C[C@H]2Oc3c(NC(=O)c4ccncc4)cccc3C(=O)N(C(C)C)C[C@@H]2C)c1C | inactive
C[C@@H]1CN([C@@H](C)CO)C(=O)c2cccc(NC(=O)c3ccncc3)c2O[C@H]1CN(C)Cc1cccc(Cl)c1 | inactive
